65 molecules from PubChem BioAssay AID1626 (SRMLSC, 2009) can be followed below.

The whole screen tested about 220,000 compounds, of which about 2,000 (0.91%) were called active. Inconclusive results (about 2%) are left out. No stated cut-off is given here; in the data, inconclusive means inhibition above about 80% without an active follow-up result; inactive means below that; test concentration not stated here. Not all results are given here. Potency and affinity values are given separately.

In general, inhibition refers to the drop in the measured response relative to a control, in per cent.

The assay can be described thus: M. tuberculosis H37Rv growth inhibitors, H37Rv strain (AID 1626).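 Further: bacteria incubated seven days before Alamar blue readout; 0% = bacteria only wells and 100% = bacteria with antibiotic wells.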 The conditions noted are these: active compounds read high, concentration not given here.
`COc1ccc(Cl)cc1C(=O)NNC(=O)CCNC(C)=O`: the inhibition is -6.02% (inactive). As for `O=C1CS/C(=C/C(=O)c2ccccc2)N1`, the inhibition was -2.65% (inactive). Take `Cc1ccc(C(=O)/C=C2/NC(=O)CS2)cc1`: the inhibition is -4.36% (inactive).

With `COC(=O)CN1C(=S)N(c2ccc(OC)cc2)C(=O)/C1=C/c1cccs1`, the inhibition was 4.42% (inactive). The same measure for `c1ccc(Cc2nnc(N3CCOCC3)c3ccccc23)cc1`: -4.25% (inactive); for `CN(C)S(=O)(=O)c1cc(C(=O)NCc2ccccc2)c(Cl)cc1Cl`: -5.51% (inactive); for `COc1ccc(CCN(C)C(=O)c2ccc(S(=O)(=O)NCc3ccco3)cc2)cc1OC`: 2.54% (inactive).

Consider `CC1=C2C3OC(=O)C(C)[C@@H]3CC[C@](C)(O)C2C2C3C4C5(C12)[C@H]1OC(=O)[C@@H](C)C1CC[C@]4(C)O[C@]5(C)[C@@H]3O` (stereo not given in full), for which the inhibition is 17.2% (inactive). The same measure for `Nc1ccc(-c2nc3ccc(N)cc3s2)cc1`: -3.52% (inactive); for `Cc1nc2cc3sc(C)nc3cc2s1`: -1.33% (inactive). For the molecule `CCc1ccccc1NC(=O)CSC1=C(C#N)C(c2ccc3c(c2)OCO3)C2=C(CCCC2=O)N1` (stereo not given), the inhibition was 4.73% (inactive). The same measure for `CCN(CC)CCCNc1nc2cc(OC)c(OC)cc2c2nc(-c3cccnc3)nn12`: 7.65% (inactive); for `CCN(CC)CCNc1nc2cc(OC)c(OC)cc2c2nc(-c3ccccc3)nn12`: 75% (inactive). Consider `CC(C)C(NS(=O)(=O)c1cccs1)C(=O)N(C)Cc1ccccc1` (stereo not given), for which the inhibition was -0.19% (inactive). Take `Cc1cc(NC(=O)CSc2nnc(C3CC3)n2N)c([N+](=O)[O-])cc1C`: the inhibition is -1.15% (inactive). Regarding `CCCCCCn1c2c(c(=N)c3c1CCC3)CCC2`, the inhibition is 1.15% (inactive). The same measure for `CCCCCCCCCn1c2c(c(=N)c3c1CCC3)CCC2`: 56.5% (inactive).

On to `CCCCCn1c2c(c(=N)c3ccccc31)CCC2`, for which the inhibition is 7.75% (inactive). Consider `CCCCCCCn1c2c(c(=N)c3ccccc31)CCC2`, for which the inhibition was 9.19% (inactive). Regarding `CCCCCCCn1c2c(c(=N)c3c1CCC3)CCCC2`, the inhibition is 13.8% (inactive).

`CCCCn1c2c(c(=N)c3c1CCC3)CCC2`: the inhibition is -7.84% (inactive). Turning to `COC(=O)Cc1c(O)ccn(C2CC2)c1=O`, the inhibition is -1.41% (inactive). For `CC(C)C(NS(=O)(=O)c1cccs1)C(=O)NCc1ccccc1Cl` (stereo not given), the inhibition was -0.44% (inactive). `Cn1c(SCC(=O)N2CCCc3ccccc32)nnc1-c1cccs1`: the inhibition was 11.9% (inactive).

Regarding `COc1cc(NC(=O)c2ccc(Cl)cc2)c(OC)cc1NC(=O)CN1CCOCC1`, the inhibition was -0.92% (inactive). In the case of `COc1cc(NC(=O)c2ccccc2)c(OC)cc1NC(=O)CN1CCCCC1`, the inhibition is 25.5% (inactive). Under `Cc1cc(NC(=O)c2cc(-c3ccccc3)on2)no1` stands -3.83% (inactive).

On to `CCOC(=O)CC(=O)CSc1nc(C)cc(-c2cccnc2)c1C#N`, for which the inhibition was 0.1% (inactive). Consider `CCn1c(=O)n(CCc2ccccc2)c(=O)c2c3c(sc21)CCCC3`, for which the inhibition was 0.77% (inactive). Under `CN(C)CCCn1c(=O)n(Cc2ccco2)c(=O)c2c3c(sc21)CCCCC3` stands -6.11% (inactive); under `O=c1c2c3c(sc2nc(NCCO)n1CCc1ccccc1)CCCCC3`, 5.74% (inactive); under `CN(C)CCCNc1nc2sc3c(c2c(=O)n1CCc1ccccc1)CCCCC3`, 76.4% (inactive). Turning to `CC1=C(C(=O)Nc2ccccc2)C(c2ccccn2)n2nc(CCCO)nc2N1` (stereo not given), the inhibition is 2.92% (inactive). The same measure for `Cn1c(Sc2ccc(C(F)(F)F)cc2[N+](=O)[O-])nnc1-c1ccccc1`: 0.5% (inactive); for `CCc1ccc(CNCc2cccs2)cc1`: -12.3% (inactive); for `CCc1nc(NCCc2ccccn2)c2nnn(Cc3ccccc3F)c2n1`: 7.39% (inactive). Take `CN1CCN(CCCNC(=O)c2ccc(/C=C3\Sc4ccccc4N(Cc4ccccc4F)C3=O)cc2)CC1`: the inhibition was 33.6% (inactive). As for `CCN1CCN(CCCNC(=O)c2ccc(/C=C3/Sc4ccccc4N(Cc4ccccc4F)C3=O)cc2)CC1`, the inhibition is 1.17% (inactive). Under `NC(N)=NS(=O)(=O)c1ccc(NC(=S)NC(=O)/C=C/c2cccs2)cc1` stands 3.44% (inactive); under `CCOC(=O)c1c(-c2ccncc2)csc1N`, 9.94% (inactive).

For `c1cc(-c2ccncc2)ccn1`, the inhibition is 2.83% (inactive). In the case of `O=C(NC(=S)Nc1ccccc1[N+](=O)[O-])c1ccccc1Cl`, the inhibition is -1.52% (inactive). The same measure for `O=C(Nc1ccccc1)OCCCc1ccccc1`: 5.86% (inactive); for `COc1ccc(C2C=C(C34CC5CC(CC(C5)C3)C4)NC(=S)N2)cc1` (stereo not given): 1.23% (inactive). For the molecule `COC(=O)c1sc2cnccc2c1N`, the inhibition was -1.77% (inactive).

`COC(=O)CSc1nc(-c2cccs2)ccc1C#N`: the inhibition is -2.21% (inactive). Regarding `COC(=O)CSc1[nH]c(=O)cc(C)c1C#N`, the inhibition was -7.37% (inactive). As for `COC(=O)CSc1nc(C)cc(C)c1C#N`, the inhibition is -8.05% (inactive). Regarding `COC(=O)CSc1nc2cc(C)ccc2cc1C#N`, the inhibition is -2.11% (inactive). For `COC(=O)c1sc2ccccc2c1N`, the inhibition is 2.95% (inactive). For the molecule `COc1cc(SC)ccc1C(=O)OCC(=O)NC1CC1`, the inhibition was 2.29% (inactive). In the case of `CCOC(=O)CSc1snnc1C`, the inhibition was -2.01% (inactive).

With `CN(c1ccccc1)S(=O)(=O)c1cccc(Cl)c1Cl`, the inhibition was -4.92% (inactive). With `c1ccc(Oc2ccc(-c3ccnc4nc(N5CCN(c6ccccc6)CC5)nn34)cc2)cc1`, the inhibition is 20.8% (inactive). Turning to `c1ccc(-c2ccnc3nc(N4CCN(c5ccccc5)CC4)nn23)cc1`, the inhibition was 6.16% (inactive).

With `CNC(=S)NNC(=O)c1sccc1OCc1ccc(Cl)cc1Cl`, the inhibition is -2.33% (inactive). Regarding `COc1ccc(OC)c(-c2cc(C3CCN(c4ncccc4[N+](=O)[O-])CC3)[nH]n2)c1`, the inhibition was -8.76% (inactive). The same measure for `N#CC1CCN(c2ncccc2[N+](=O)[O-])CC1`: -9.15% (inactive); for `Cc1nnc(SCc2nc3ccccc3c(=O)n2-c2ccccc2Cl)n1N`: 2.11% (inactive); for `Cc1cccc(C)c1NC(=O)c1c(C)nn(-c2ccccc2)c1Cl`: -2.35% (inactive). For `O=C(O)CSc1ccnc2cc(Cl)ccc12`, the inhibition was 3.22% (inactive). On to `CCN(CC)C(=O)Oc1ccnc2cc(Cl)ccc12`, for which the inhibition is 2.84% (inactive).

Regarding `O=C(COc1ccccc1Cl)Nc1ccc2c(c1)OCCO2`, the inhibition was 5.61% (inactive). Under `COC(=O)c1ccccc1NC(=O)c1cc(C2CC2)on1` stands 4.32% (inactive); under `CCc1ccccc1NC(=O)c1cc(C2CC2)on1`, 8.45% (inactive).
